# Assay results taken from PMC7862700, “An all-to-all approach to the identification of sequence-specific readers for epigenetic DNA modifications on cytosine”.
# Assays:
# Assay in all cases: DAPPL (digital affinity profiling via proximity ligation, sequencing); 10 mM Tris-HCl pH 7.5, 50 mM NaCl, 1 mM DTT, 4% glycerol, room temperature, 30 min; GST-TFs on glutathione beads, 16-mer random dsDNA library, 0.1% formaldehyde crosslink after washing; high values mean tight binding
# [1] = target: T1, FLI1 (Homo sapiens, UniProt Q01543 1-452); conditions: protein: recombinant; tags: N-terminal GST; dsDNA, one strand shown
# T1 sequence: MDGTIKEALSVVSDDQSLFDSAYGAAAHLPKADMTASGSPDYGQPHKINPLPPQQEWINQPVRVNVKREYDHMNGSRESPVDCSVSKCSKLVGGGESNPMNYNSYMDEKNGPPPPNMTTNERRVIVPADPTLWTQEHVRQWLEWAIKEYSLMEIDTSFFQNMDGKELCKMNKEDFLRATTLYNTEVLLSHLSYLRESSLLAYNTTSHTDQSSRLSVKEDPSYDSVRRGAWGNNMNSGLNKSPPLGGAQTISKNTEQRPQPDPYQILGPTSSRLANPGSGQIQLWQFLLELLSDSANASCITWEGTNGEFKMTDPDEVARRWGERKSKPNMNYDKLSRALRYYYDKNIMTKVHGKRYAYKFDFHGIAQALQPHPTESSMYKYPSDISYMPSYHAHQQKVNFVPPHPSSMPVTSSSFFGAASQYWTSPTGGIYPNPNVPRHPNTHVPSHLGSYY
# Outline: (§1)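 A tag-only sample was pooled with DNA-barcoded human transcription factors that had been expressed in yeast as GST fusions and captured on glutathione beads. The pools were incubated for 30 min at room temperature with 200 nmole of a random double-stranded 16-mer DNA library in Tris/NaCl/DTT/glycerol buffer, then washed, crosslinked with 0.1% formaldehyde, proximity-ligated (BsaI/T4 ligase, 1 h, 37 °C), PCR-amplified and sequenced on an Illumina NextSeq500. Binding signal is each hexamer's read frequency for a factor divided by its frequency for the tag-only sample.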
# [2] = target: T2, ELK1 (Homo sapiens, UniProt P19419 1-428); conditions: protein: recombinant; tags: N-terminal GST; dsDNA, one strand shown
# T2 sequence: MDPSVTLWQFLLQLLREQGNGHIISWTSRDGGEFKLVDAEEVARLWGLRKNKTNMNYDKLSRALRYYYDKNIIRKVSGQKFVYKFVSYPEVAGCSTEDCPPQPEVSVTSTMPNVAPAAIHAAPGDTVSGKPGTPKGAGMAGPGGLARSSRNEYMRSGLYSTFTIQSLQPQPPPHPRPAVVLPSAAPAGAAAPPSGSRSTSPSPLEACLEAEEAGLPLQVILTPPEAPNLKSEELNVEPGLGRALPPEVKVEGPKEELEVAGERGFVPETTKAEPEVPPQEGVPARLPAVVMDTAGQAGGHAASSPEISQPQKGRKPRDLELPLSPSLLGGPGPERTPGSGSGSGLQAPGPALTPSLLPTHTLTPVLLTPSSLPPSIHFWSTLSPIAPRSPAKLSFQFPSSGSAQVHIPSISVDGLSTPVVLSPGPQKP
# Outline: as §1
# [3] = target: T3, GABPA (Homo sapiens, UniProt Q06546 1-454); conditions: protein: recombinant; tags: N-terminal GST; dsDNA, one strand shown
# T3 sequence: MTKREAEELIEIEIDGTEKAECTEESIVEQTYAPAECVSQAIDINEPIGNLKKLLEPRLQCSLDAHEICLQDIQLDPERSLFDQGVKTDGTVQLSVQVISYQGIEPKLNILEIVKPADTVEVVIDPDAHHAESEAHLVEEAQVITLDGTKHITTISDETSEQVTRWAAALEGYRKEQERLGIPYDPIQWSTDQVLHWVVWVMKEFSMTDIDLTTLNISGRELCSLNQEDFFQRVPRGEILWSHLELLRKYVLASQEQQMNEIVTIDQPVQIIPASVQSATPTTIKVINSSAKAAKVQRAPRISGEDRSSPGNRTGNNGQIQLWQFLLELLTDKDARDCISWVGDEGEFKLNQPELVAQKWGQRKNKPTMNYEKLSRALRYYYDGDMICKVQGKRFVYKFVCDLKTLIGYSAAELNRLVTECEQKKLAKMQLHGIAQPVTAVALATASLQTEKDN
# Outline: as §1
# [4] = target: T4, ERG (Homo sapiens, UniProt P11308 1-479); conditions: protein: recombinant; tags: N-terminal GST; dsDNA, one strand shown
# T4 sequence: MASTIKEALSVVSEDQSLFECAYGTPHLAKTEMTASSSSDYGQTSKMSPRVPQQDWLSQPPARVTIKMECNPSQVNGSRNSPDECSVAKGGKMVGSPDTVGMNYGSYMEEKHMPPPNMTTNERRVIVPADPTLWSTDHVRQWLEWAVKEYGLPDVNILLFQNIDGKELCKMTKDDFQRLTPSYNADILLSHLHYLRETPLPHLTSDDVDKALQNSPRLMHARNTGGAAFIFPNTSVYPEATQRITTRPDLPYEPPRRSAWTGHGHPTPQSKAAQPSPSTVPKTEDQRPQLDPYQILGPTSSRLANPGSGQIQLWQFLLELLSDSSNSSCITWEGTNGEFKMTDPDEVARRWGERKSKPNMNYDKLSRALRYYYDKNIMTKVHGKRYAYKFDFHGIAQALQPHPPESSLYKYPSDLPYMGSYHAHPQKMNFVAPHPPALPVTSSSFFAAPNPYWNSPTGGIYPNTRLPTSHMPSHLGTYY
# Outline: as §1
# [5] = target: ELF1 (Homo sapiens, UniProt P32519 1-619); conditions: protein: recombinant; tags: N-terminal GST; dsDNA, one strand shown
# Outline: as §1
# [6] = target: T5, EHF (Homo sapiens, UniProt Q9NZC4 1-300); conditions: protein: recombinant; tags: N-terminal GST; dsDNA, one strand shown
# T5 sequence: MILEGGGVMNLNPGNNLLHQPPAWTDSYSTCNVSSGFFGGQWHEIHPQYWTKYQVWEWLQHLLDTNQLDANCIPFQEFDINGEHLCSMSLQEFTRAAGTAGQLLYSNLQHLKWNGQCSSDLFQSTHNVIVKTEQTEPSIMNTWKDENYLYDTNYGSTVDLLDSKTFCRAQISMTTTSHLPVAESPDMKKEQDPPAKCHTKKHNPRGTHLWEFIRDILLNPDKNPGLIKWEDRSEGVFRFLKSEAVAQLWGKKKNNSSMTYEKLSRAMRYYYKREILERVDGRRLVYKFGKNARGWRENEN
# Outline: as §1
# [7] = target: SPI1 (Homo sapiens, UniProt P17947 1-270); conditions: protein: recombinant; tags: N-terminal GST; dsDNA, one strand shown
# Outline: as §1
# [8] = target: SPIB (Homo sapiens, UniProt Q01892 1-262); conditions: protein: recombinant; tags: N-terminal GST; dsDNA, one strand shown
# Outline: as §1
# [9] = target: T6, ELK3 (Homo sapiens, UniProt P41970 1-407); conditions: protein: recombinant; tags: N-terminal GST; dsDNA, one strand shown
# T6 sequence: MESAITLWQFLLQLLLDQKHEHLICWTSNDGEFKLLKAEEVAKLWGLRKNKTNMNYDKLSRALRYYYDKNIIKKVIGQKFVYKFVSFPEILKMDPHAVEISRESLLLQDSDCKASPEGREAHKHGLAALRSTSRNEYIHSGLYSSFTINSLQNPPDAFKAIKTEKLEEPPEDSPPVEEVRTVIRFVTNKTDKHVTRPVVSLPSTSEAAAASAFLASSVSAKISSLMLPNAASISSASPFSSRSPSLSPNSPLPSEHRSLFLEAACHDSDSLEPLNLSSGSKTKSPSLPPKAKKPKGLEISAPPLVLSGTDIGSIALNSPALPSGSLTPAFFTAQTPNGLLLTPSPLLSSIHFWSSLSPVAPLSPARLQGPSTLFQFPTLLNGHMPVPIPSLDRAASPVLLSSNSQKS
# Outline: as §1
# [10] = target: T7, FEV (Homo sapiens, UniProt Q99581 1-238); conditions: protein: recombinant; tags: N-terminal GST; dsDNA, one strand shown
# T7 sequence: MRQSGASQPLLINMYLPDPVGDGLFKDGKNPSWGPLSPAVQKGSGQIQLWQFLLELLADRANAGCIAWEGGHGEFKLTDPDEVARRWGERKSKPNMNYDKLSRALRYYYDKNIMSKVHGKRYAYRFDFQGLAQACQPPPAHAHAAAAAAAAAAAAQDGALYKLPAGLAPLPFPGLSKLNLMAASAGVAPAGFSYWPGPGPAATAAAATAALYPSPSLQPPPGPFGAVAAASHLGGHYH
# Outline: as §1
# [11] = target: ETV5 (Homo sapiens, UniProt P41161 1-510); conditions: protein: recombinant; tags: N-terminal GST; dsDNA, one strand shown
# Outline: as §1
# [12] = target: HSF1 (Homo sapiens, UniProt Q00613 1-529); conditions: protein: recombinant; tags: N-terminal GST; chain copies: 3; dsDNA, one strand shown
# Outline: as §1
# [13] = target: T8, SPIC (Homo sapiens, UniProt Q8N5J4 1-248); conditions: protein: recombinant; tags: N-terminal GST; dsDNA, one strand shown
# T8 sequence: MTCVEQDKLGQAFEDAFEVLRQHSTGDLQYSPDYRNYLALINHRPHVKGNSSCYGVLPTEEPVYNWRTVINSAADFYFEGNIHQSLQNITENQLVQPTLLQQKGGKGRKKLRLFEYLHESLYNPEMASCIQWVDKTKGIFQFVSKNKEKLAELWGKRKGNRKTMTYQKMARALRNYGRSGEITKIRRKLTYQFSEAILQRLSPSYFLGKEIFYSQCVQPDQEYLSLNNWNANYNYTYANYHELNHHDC
# Outline: as §1
# [14] = target: ELF4 (Homo sapiens, UniProt Q99607 1-663); conditions: protein: recombinant; tags: N-terminal GST; dsDNA, one strand shown
# Outline: as §1
# [15] = target: T9, ELK4 (Homo sapiens, UniProt P28324-2 1-405); conditions: protein: recombinant; tags: N-terminal GST; dsDNA, one strand shown
# T9 sequence: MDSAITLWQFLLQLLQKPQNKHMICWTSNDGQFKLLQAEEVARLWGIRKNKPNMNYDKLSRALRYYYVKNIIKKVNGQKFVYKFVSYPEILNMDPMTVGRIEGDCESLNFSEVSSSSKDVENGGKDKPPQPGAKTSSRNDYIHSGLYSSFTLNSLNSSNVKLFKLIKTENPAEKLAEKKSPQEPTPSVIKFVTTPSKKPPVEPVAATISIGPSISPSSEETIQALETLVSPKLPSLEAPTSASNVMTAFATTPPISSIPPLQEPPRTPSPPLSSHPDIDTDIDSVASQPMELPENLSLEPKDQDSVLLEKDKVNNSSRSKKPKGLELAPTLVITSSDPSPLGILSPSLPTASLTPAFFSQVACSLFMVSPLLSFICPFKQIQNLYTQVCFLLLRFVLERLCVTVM
# Outline: as §1
# [16] = target: T10, ETV2 (Homo sapiens, UniProt O00321 1-342); conditions: protein: recombinant; tags: N-terminal GST; dsDNA, one strand shown
# T10 sequence: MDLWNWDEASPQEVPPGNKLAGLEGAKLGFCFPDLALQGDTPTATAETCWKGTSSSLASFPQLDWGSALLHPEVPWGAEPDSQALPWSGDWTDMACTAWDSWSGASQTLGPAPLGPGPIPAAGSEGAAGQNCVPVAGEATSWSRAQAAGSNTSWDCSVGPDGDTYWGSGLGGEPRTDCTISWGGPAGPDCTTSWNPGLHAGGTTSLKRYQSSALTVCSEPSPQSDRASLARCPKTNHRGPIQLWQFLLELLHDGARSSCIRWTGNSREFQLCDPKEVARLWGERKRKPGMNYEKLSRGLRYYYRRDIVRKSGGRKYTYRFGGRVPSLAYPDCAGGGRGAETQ
# Outline: as §1
# [17] = target: T11, ELF3 (Homo sapiens, UniProt P78545 1-371); conditions: protein: recombinant; tags: N-terminal GST; dsDNA, one strand shown
# T11 sequence: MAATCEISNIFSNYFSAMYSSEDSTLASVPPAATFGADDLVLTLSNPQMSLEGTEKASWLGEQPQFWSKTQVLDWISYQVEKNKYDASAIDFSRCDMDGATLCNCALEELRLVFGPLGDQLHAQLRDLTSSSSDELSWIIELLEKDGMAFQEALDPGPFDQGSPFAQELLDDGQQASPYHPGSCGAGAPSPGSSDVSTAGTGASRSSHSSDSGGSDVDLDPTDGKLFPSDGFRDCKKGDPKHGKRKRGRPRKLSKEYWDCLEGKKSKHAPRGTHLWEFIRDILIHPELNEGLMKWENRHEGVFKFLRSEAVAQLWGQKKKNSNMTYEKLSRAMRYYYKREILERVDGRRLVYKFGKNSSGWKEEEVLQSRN
# Outline: as §1
# [18] = target: CRX (Homo sapiens, UniProt O43186 1-299); conditions: protein: recombinant; tags: N-terminal GST; dsDNA, one strand shown
# Outline: as §1
# [19] = target: ETV1 (Homo sapiens, UniProt P50549 1-477); conditions: protein: recombinant; tags: N-terminal GST; dsDNA, one strand shown
# Outline: as §1
# Sequence of SPIB (Q01892 whole entry): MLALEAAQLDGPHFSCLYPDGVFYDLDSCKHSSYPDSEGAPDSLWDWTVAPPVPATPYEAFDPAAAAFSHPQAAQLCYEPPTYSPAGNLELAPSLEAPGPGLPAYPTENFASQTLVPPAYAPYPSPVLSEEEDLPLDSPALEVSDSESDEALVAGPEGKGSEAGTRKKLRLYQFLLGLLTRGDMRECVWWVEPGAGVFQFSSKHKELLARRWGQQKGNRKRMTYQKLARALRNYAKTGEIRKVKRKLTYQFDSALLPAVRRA
# Sequence of HSF1 (Q00613 whole entry): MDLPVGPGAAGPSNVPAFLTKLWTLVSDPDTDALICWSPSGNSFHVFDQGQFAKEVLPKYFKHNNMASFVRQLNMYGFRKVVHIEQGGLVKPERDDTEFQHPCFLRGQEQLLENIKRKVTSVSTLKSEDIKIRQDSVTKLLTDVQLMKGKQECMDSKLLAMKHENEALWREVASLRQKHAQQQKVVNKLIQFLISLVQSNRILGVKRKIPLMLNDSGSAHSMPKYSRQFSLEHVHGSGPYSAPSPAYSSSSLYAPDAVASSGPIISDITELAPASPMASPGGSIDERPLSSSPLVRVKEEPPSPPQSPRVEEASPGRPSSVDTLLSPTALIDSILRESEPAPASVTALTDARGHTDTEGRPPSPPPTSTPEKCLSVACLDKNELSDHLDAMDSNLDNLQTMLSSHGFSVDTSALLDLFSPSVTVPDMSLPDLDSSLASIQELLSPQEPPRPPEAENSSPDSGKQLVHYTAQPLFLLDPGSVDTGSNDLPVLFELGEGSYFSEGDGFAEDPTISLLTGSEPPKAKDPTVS
# Sequence of ETV1 (P50549 whole entry): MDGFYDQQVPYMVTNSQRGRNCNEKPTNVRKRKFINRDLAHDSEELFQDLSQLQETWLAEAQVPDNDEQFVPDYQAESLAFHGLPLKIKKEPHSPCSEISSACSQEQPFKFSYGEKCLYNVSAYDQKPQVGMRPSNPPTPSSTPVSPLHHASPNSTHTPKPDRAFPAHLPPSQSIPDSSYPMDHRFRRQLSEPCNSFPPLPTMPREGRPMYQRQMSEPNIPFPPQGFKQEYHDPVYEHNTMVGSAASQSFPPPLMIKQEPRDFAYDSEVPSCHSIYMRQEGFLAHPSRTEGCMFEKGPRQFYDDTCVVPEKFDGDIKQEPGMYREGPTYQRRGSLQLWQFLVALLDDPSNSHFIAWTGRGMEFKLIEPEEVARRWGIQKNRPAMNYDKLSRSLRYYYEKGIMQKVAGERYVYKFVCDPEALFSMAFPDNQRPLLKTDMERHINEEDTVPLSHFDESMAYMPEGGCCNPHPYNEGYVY
# Sequence of ELF4 (Q99607 whole entry): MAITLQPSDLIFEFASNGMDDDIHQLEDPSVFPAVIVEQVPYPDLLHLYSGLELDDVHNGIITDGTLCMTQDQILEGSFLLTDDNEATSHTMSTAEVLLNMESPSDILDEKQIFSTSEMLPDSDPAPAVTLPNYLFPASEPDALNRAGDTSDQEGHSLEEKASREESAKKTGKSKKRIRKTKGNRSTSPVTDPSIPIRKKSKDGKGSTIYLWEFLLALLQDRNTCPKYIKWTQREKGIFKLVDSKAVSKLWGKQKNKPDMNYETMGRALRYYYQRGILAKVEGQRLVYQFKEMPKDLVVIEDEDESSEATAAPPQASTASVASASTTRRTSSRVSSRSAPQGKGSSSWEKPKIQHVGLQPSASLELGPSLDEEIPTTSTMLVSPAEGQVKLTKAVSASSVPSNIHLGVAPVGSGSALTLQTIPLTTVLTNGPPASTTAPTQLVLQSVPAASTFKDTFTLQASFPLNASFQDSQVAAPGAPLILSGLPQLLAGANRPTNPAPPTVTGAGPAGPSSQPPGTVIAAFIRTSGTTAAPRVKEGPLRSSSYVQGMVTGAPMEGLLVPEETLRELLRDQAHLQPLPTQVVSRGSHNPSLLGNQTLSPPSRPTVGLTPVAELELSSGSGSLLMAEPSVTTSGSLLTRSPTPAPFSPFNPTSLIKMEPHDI
# Sequence of ELF1 (P32519 whole entry): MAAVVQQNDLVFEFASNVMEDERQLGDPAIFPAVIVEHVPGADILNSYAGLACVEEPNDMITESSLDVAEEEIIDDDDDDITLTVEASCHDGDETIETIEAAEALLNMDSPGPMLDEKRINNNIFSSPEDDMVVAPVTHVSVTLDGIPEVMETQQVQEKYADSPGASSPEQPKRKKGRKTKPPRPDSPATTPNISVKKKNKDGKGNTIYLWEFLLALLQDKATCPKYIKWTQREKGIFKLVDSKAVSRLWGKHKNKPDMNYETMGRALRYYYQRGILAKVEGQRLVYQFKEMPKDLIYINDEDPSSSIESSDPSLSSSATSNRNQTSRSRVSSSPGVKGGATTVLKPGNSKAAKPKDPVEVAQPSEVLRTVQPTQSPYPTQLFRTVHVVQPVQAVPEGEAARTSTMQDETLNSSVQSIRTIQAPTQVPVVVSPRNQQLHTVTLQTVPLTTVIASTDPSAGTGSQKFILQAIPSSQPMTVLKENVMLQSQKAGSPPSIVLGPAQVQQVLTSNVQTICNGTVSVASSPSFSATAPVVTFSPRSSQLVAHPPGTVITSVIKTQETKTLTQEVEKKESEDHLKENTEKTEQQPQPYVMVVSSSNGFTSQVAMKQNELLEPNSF
# Sequence of CRX (O43186 whole entry): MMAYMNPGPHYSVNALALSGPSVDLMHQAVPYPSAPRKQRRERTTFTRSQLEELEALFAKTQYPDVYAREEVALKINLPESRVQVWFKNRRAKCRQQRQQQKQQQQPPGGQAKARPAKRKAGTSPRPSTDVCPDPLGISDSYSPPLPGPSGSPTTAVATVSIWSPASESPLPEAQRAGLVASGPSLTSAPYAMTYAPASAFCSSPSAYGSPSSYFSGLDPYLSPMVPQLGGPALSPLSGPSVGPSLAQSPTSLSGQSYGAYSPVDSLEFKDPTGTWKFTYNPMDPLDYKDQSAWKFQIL
# Sequence of ETV5 (P41161 whole entry): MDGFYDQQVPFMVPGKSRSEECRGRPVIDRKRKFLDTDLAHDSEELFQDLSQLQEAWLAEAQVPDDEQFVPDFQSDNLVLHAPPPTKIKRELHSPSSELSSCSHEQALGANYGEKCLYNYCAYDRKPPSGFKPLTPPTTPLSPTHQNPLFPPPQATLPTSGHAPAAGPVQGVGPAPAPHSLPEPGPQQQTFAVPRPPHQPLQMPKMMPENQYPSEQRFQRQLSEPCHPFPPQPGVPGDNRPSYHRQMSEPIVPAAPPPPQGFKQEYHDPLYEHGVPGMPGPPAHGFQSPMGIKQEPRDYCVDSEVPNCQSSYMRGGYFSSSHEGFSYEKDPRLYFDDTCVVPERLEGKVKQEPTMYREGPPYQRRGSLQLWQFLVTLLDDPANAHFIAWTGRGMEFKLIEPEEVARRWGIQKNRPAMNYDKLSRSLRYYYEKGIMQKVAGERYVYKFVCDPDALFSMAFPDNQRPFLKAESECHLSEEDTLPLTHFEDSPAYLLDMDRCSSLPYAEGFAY
sequence,measurement,setting,value
CCCCTT,binding signal,[1],"1.48 fold enrichment (6-mer frequency, TF over GST control)"
same,binding signal,[2],"1.55 fold enrichment (6-mer frequency, TF over GST control)"
same,binding signal,[3],"1.44 fold enrichment (6-mer frequency, TF over GST control)"
same,binding signal,[4],"1.54 fold enrichment (6-mer frequency, TF over GST control)"
same,binding signal,[5],"1.53 fold enrichment (6-mer frequency, TF over GST control)"
same,binding signal,[6],"1.62 fold enrichment (6-mer frequency, TF over GST control)"
same,binding signal,[7],"2.01 fold enrichment (6-mer frequency, TF over GST control)"
same,binding signal,[8],"1.53 fold enrichment (6-mer frequency, TF over GST control)"
same,binding signal,[9],"1.51 fold enrichment (6-mer frequency, TF over GST control)"
same,binding signal,[10],"1.57 fold enrichment (6-mer frequency, TF over GST control)"
same,binding signal,[11],"1.62 fold enrichment (6-mer frequency, TF over GST control)"
same,binding signal,[12],"1.37 fold enrichment (6-mer frequency, TF over GST control)"
same,binding signal,[13],"1.56 fold enrichment (6-mer frequency, TF over GST control)"
same,binding signal,[14],"1.63 fold enrichment (6-mer frequency, TF over GST control)"
same,binding signal,[15],"1.53 fold enrichment (6-mer frequency, TF over GST control)"
same,binding signal,[16],"1.35 fold enrichment (6-mer frequency, TF over GST control)"
same,binding signal,[17],"1.6 fold enrichment (6-mer frequency, TF over GST control)"
same,binding signal,[18],"1.41 fold enrichment (6-mer frequency, TF over GST control)"
same,binding signal,[19],"1.63 fold enrichment (6-mer frequency, TF over GST control)"
